Consider 8 molecules from PubChem BioAssay (Tox21).

Unmarked numbers belong to inactive results. Results filed as inconclusive are left out. Active and inactive are the calls of the source. Unless noted, calls follow the shape of the full dose curve.

Experiment [1] can be described thus: Nuclear factor erythroid 2-related factor 2/antioxidant responsive element (Nrf2/ARE) small molecule agonists: qHTS cell viability counter screen in human keratinocytes (AID 1919968; active = well fitted curve in the direction sought with a large enough effect in the repeat runs; an effect the other way counts as inactive or inconclusive; also: nearly all actives have a fitted effect of over 55% in size; also: potency is read from the fitted curve at half-maximal effect). Summed up:
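Cytotoxicity was multiplexed with the Nrf2/ARE luciferase assay in the same wells. Stably transfected HaCaT keratinocytes were treated with test compounds for 23 h at 37 C. Cell viability was then measured by CellTiter-Fluor fluorescence.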

The nature of experiment [2]: Nuclear factor erythroid 2-related factor 2/antioxidant responsive element (Nrf2/ARE) small molecule agonists: luciferase reporter gene qHTS assay in human keratinocytes (AID 1919969). Also: nearly all actives have a fitted effect of over 35% in size. Also: potency is read from the fitted curve at half-maximal effect. A general note: A reporter such as luciferase makes a cellular process visible.
The target of experiment [3] is Gonadotropin-releasing hormone receptor (Homo sapiens) (UniProt P30968). Kind of experiment: Human gonadotropin-releasing hormone receptor (GnRHR) small molecule agonists, calcium flux assay in GnRHR-HEK293 cells (AID 1920063). Also: nearly all actives have a fitted effect of over 35% in size. Summed up: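 Agonist activity was measured as intracellular calcium flux in HEK293 cells engineered to stably express human GnRHR. After dye loading for 1 hour at 37 C, compounds in DMSO were added and fluorescence was followed for 3 minutes.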
Gonadotropin-releasing hormone receptor (Homo sapiens), sequence (P30968 whole entry, looked up): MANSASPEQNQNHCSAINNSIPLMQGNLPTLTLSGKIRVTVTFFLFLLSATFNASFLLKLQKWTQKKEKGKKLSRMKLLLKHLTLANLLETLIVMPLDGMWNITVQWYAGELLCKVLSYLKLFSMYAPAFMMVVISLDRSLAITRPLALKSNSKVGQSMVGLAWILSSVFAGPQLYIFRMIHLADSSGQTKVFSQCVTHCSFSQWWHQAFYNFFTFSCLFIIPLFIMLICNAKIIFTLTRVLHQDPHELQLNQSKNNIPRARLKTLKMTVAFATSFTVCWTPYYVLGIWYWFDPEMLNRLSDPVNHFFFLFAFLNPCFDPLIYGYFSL
On the technique in general: Calcium assays in cells follow changes in intracellular calcium, usually with a dye or a luminescent sensor.

The target in experiment [4] is KiSS-1 receptor (Homo sapiens) (UniProt Q969F8). Put plainly: Human kisspeptin (KISS1R) small molecule agonists, calcium flux assay in KISS1R-HEK293 cells (AID 1920064; active = well fitted curve in the direction sought with a large enough effect in the repeat runs; an effect the other way counts as inactive or inconclusive). Summed up: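 Agonist activity is monitored as intracellular calcium rise in engineered HEK293 cells carrying human KISS1R. Cells are dye-loaded for 1 h at 37 C before compound addition, and fluorescence is recorded for 3 min.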
KiSS-1 receptor (Homo sapiens), sequence (Q969F8 whole entry, looked up): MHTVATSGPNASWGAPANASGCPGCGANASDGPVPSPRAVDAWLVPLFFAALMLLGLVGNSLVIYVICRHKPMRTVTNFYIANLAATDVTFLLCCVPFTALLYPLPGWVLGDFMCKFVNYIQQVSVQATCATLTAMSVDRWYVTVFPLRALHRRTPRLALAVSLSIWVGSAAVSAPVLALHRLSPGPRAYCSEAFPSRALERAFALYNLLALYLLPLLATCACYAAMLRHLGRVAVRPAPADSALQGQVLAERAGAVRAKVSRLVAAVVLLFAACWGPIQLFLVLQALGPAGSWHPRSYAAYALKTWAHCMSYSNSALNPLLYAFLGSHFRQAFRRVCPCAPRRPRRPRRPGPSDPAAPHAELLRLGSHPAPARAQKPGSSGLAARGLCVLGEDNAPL

Experiment [5] can be described thus: G protein-coupled receptor (GPCR) small molecule agonists, calcium flux assay: HEK293 wild type cell line counter screen (AID 1920065). In a few lines: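 Seed cells, incubate 18 h (37 C, 5% CO2); add calcium dye, 1 h at 37 C; pin-transfer compounds, ATP control or DMSO; read fluorescence 480/540 nm each second for 3 min.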
A short description of experiment [6]: p53 small molecule agonists, cell-based qHTS assay with human liver microsomes: qHTS cell viability counter screen (AID 1963579). Also: nearly all actives have a fitted effect of over 45% in size. Also: potency is read from the fitted curve at half-maximal effect. Summed up:
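Viability of p53RE-bla cells is measured as CellTiter-Glo luminescence following a 16 h, 37 C incubation with compound, liver microsomes from human donors and NADPH.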
For orientation: In qHTS, concentration-response curves come from the screen itself.

The nature of experiment [7]: p53 small molecule agonists, cell-based qHTS assay with rat liver microsomes: qHTS cell viability counter screen (AID 1963580). Also: nearly all actives have a fitted effect of over 45% in size. Also: potency is read from the fitted curve at half-maximal effect. In a few lines:
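Luminescent ATP readout (CellTiter-Glo, 30 min at room temperature) reports viability of p53RE-bla HCT-116 cells after 16 h at 37 C with test compounds under metabolic activation by rat liver microsomes and NADPH at 0.5 mg/mL final each.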

The nature of experiment [8]: p53 small molecule agonists, cell-based qHTS assay: qHTS cell viability counter screen (AID 1963581). Also: nearly all actives have a fitted effect of over 45% in size. Also: potency is read from the fitted curve at half-maximal effect. Summed up: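 Viability was counter-screened in parallel with the p53 agonist reporter by measuring intracellular ATP luminescence in the same HCT-116 p53RE-bla wells after 16 h compound treatment at 37 C.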
Experiment [9] deals with 5-hydroxytryptamine receptor 2A (Homo sapiens) (UniProt P28223). Kind of experiment: 5-hydroxytryptamine receptor 2A (HTR2A) small molecule antagonists, cell-based qHTS assay (AID 1963586). Also: nearly all actives have a fitted effect of over 45% in size. Also: potency is read from the fitted curve at half-maximal effect. Summed up: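 CHO cells stably expressing human HTR2A were plated for 18 h at 37 C, then loaded with calcium dye for 1 h. Compounds were preincubated 5 min at room temperature before DOI (4 nM solution) was added. Kinetic fluorescence was read for 3 min.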
5-hydroxytryptamine receptor 2A (Homo sapiens), sequence (P28223 whole entry, looked up): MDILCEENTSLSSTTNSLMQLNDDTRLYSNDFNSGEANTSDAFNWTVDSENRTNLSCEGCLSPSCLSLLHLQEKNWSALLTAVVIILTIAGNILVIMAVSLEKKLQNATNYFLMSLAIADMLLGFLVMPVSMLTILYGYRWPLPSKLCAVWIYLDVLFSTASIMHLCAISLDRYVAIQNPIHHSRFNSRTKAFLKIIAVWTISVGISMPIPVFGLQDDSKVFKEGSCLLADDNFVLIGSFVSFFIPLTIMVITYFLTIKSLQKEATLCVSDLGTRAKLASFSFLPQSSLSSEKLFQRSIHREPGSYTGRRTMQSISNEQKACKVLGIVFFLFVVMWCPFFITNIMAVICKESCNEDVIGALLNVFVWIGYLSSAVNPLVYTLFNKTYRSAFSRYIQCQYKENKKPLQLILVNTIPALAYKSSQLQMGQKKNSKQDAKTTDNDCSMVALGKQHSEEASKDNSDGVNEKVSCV

The target is the same in experiment [10]. Put plainly: 5-hydroxytryptamine receptor 2A (HTR2A) small molecule agonists, cell-based qHTS assay (AID 1963587). Also: nearly all actives have a fitted effect of over 30% in size. Also: potency is read from the fitted curve at half-maximal effect. In a few lines: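 HTR2A-CHO cells, plated 18 h at 37 C/5% CO2, dye-loaded 1 h at 37 C; compounds in DMSO added by pin tool (agonist mode). Intracellular calcium flux read as kinetic fluorescence on FDSS over 2 min at 1 s intervals.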
Experiment [11] addresses Muscarinic acetylcholine receptor M1 (Homo sapiens) (UniProt P11229). Put plainly: Cholinergic receptor muscarinic 1 (CHRM1) small molecule antagonists, cell-based qHTS assay (AID 1963588). Also: nearly all actives have a fitted effect of over 40% in size. Also: potency is read from the fitted curve at half-maximal effect. Summed up: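 Compounds were tested at 15 concentrations in three independent runs. Dye-loaded CHRM1-CHO cells were exposed 5 min at room temperature before stimulation by acetylcholine added at 50nM. Intracellular calcium was read kinetically on FDSS for 3 min.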

The target is the same in experiment [12]. Kind of experiment: Cholinergic receptor muscarinic 1 (CHRM1) small molecule agonists, cell-based qHTS assay (AID 1963589). Also: nearly all actives have a fitted effect of over 35% in size. In a few lines: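 Cells were plated and incubated 18 h at 37 C/5% CO2, loaded with calcium dye for 1 h at 37 C, then treated with compounds in DMSO. Fluorescence was recorded kinetically at 1 sec intervals.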
The nature of experiment [13]: cAMP Responsive Elements (CRE) small molecule agonists, cell-based qHTS assay (AID 1963590). Also: potency is read from the fitted curve at half-maximal effect. In a few lines:
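Cells carrying a CRE-driven beta-lactamase reporter (HEK 293T) are seeded, incubated overnight (18 h), and treated with test compounds for 3 h at 37 C; reporter activity is then detected with a FRET substrate after 2 h at room temperature.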

The nature of experiment [14]: cAMP Responsive Elements (CRE) small molecule antagonists, cell-based qHTS assay (AID 1963591; active = well fitted inhibition curve with a large enough effect in the signal ratio in the repeat runs, not every such curve was filed as active; the % refers to the signal ratio). Summed up:
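Cells (CRE-bla HEK 293T, DMEM with 10% dialyzed FBS and 25 mM HEPES) are seeded and incubated 18 h. Compounds are added with NKH477 agonist at 0.25 uM final for 3 h, then FRET substrate for 2 h.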

Experiment [15] concerns the target Beta-2 adrenergic receptor (Homo sapiens) (UniProt P07550). Put plainly: Adrenergic beta2 receptor (ADRB2) small molecule antagonists, cell-based qHTS assay (AID 1963592). Also: series mostly up to about 92 µM; nearly all actives have a fitted effect of over 50% in size. In a few lines: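 Assay format: CHO-ADRB2 cells, 18-20hr seeding at 37C/5% CO2, then compound plus 1nM isoproterenol agonist mix for 0.5hr RT. Homogeneous time-resolved fluorescence cAMP detection after 1hr, expressed as 665/615 nm ratio.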

For experiment [16] the target is unchanged. Kind of experiment: Adrenergic beta2 receptor (ADRB2) small molecule agonists, cell-based qHTS assay (AID 1963593).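 Also: CHO cells stably overexpressing human ADRB2.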 Summed up:
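CHO cells stably over-expressing ADRB2 were plated overnight at 37C, then dosed with compounds plus a stimulation mix containing 100uM IBMX and 25uM Ro-20-1724 for 0.5hr at room temperature. cAMP was measured by HTRF competition, 1hr.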

Experiment [17] concerns the target D(2) dopamine receptor (Homo sapiens) (UniProt P14416). Put plainly: Dopamine D2 receptor (DRD2) small molecule agonists, cell-based qHTS assay (AID 1963594). Also: nearly all actives have a fitted effect of over 35% in size. Summed up: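 HEK293 cells stably expressing DRD2 were cultured 24 h at 37 C, then given Ro20-1724 (0.1 mM final) and compounds for 10 min at room temperature. NKH477 (200nM) was then added for 30 min. cAMP was read by HTRF.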

Experiment [18] is described as follows: p53 small molecule agonists, cell-based qHTS assay (AID 1963582; active = well fitted activation curve with a large enough effect in the signal ratio in the repeat runs, not every such curve was filed as active; the % refers to the signal ratio; also: potency is read from the fitted curve at half-maximal effect). In a few lines:
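Cells carrying a p53-responsive bla reporter are treated with test compounds for 16 h at 37 C; beta-lactamase activity is then detected with LiveBLAzer B/G FRET substrate after 2 h at room temperature.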

The target in experiment [19] is D(2) dopamine receptor (Homo sapiens) (UniProt P14416). Put plainly: Dopamine D2 receptor (DRD2) small molecule antagonists, cell-based qHTS assay (AID 1963595; active = well fitted inhibition curve with a large enough effect in the signal ratio in the repeat runs, with a control signal flat; the % refers to the signal ratio). In a few lines:
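Cells were plated and grown for 24 h at 37 °C. Ro20-1724 (0.1 mM final) went in first, then compound for 10 min. NKH477 (200 nM) with quinpirole (12 nM) followed for 30 min at RT, then HTRF detection reagents for 1 h.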

A short description of experiment [20]: p53 small molecule agonists, cell-based qHTS assay with rat liver microsomes (AID 1963578). In a few lines: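 Quantitative HTS of the Tox21 10K library: p53RE-bla cells, rat liver microsomes plus NADPH at 0.5 mg/mL final each, 16 h at 37 C, beta-lactamase fluorescence detection.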

Beta-2 adrenergic receptor (Homo sapiens), sequence (P07550 whole entry, looked up): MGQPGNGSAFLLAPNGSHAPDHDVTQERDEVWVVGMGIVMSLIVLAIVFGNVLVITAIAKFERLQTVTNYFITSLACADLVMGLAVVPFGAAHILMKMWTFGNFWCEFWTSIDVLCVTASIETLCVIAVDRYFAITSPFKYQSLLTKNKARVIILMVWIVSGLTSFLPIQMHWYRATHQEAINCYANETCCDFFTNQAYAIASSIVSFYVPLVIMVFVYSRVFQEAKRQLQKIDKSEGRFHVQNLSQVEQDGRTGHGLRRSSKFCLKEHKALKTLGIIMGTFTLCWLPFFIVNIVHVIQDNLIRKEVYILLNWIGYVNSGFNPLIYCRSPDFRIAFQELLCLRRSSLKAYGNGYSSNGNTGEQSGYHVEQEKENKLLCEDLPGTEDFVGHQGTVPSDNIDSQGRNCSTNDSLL
D(2) dopamine receptor (Homo sapiens), sequence (P14416 whole entry, looked up): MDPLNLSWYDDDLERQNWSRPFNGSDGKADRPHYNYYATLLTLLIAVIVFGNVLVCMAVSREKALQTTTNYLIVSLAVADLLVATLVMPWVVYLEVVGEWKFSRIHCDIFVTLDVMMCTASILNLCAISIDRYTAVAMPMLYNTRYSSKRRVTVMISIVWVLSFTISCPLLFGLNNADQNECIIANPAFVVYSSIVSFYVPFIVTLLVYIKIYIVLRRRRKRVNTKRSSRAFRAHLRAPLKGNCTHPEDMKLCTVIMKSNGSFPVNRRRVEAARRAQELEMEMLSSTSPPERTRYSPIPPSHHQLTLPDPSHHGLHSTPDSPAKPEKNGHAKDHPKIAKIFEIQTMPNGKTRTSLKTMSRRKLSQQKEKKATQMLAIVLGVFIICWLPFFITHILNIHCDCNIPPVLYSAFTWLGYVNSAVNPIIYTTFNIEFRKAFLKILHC
Muscarinic acetylcholine receptor M1 (Homo sapiens), sequence (P11229 whole entry, looked up): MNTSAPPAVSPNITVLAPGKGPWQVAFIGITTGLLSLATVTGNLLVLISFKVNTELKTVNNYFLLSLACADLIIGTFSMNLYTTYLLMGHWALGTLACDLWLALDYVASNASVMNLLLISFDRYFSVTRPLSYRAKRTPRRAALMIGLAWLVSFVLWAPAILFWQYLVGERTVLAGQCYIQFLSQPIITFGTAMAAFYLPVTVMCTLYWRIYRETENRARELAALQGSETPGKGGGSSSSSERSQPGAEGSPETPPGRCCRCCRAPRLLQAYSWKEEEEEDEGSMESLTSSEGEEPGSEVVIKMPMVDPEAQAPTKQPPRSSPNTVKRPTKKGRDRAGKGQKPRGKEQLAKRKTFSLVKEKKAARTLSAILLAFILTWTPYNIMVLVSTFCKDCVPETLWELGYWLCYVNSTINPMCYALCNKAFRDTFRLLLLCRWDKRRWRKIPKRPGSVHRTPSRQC

For `CCN(Cc1cccc(S(=O)(=O)O)c1)c1ccc(C(=C2C=CC(=[N+](CC)Cc3cccc(S(=O)(=O)O)c3)C=C2)c2ccc(O)cc2S(=O)(=O)[O-])cc1`, the Potency in [1] is 33.1 µM (active); in experiment [6], 24.8 µM (active); in experiment [7] it was 24.8 µM (active); in experiment [8], 11.1 µM (active). Further, the Potency entry in experiment [2], in experiment [3], in experiment [4], in experiment [5], in experiment [9] and in experiment [10] was “inactive” throughout. Besides, the Potency result in [11], in experiment [12], in experiment [13] and in [14] was “inactive” each time.
`OC[C@H]1O[C@@H]2O[C@H]3[C@H](O)[C@@H](O)[C@@H](O[C@H]4[C@H](O)[C@@H](O)[C@@H](O[C@H]5[C@H](O)[C@@H](O)[C@@H](O[C@H]6[C@H](O)[C@@H](O)[C@@H](O[C@H]7[C@H](O)[C@@H](O)[C@@H](O[C@H]8[C@H](O)[C@@H](O)[C@@H](O[C@H]9[C@H](O)[C@@H](O)[C@@H](O[C@H]1[C@H](O)[C@H]2O)O[C@@H]9CO)O[C@@H]8CO)O[C@@H]7CO)O[C@@H]6CO)O[C@@H]5CO)O[C@@H]4CO)O[C@@H]3CO`: the Potency result in experiment [1], in experiment [2], in experiment [3], in experiment [4], in experiment [5] and in experiment [6] was “inactive” in each case. Besides, the Potency entry in [7], in [8], in [9], in experiment [10], in experiment [11] and in experiment [12] was “inactive” each time. In addition, the Potency entry in experiment [13], in [14], in [15], in [16] and in experiment [17] was “inactive” throughout.
As to `CC(CN=Cc1ccccc1O)N=Cc1ccccc1O` (centres undefined), the Potency entry in experiment [1], in [2], in experiment [3], in experiment [4], in experiment [5] and in experiment [6] was “inactive” each time. The Potency result in experiment [7], in experiment [8], in experiment [18], in [9], in [11] and in experiment [12] was “inactive” each time. The Potency entry in experiment [13], in experiment [14], in experiment [15], in experiment [16], in [17] and in experiment [19] was “inactive” each time.
`O=C(O)CNC(=O)CNC(=O)CNC(=O)CSC(=O)c1ccccc1`: the Potency result in [1], in experiment [2], in experiment [3], in experiment [4], in experiment [5] and in experiment [6] was “inactive” each time. For the same molecule, the Potency entry in experiment [7], in experiment [8], in experiment [9], in experiment [10], in [11] and in experiment [12] was “inactive” in each case. In addition, the Potency entry in experiment [13], in [14], in experiment [15], in [16], in experiment [17] and in experiment [19] was “inactive” throughout.
Consider `Nc1nc(Cl)nc2c1ncn2[C@H]1C[C@H](O)[C@@H](CO)O1`, for which the Potency entry in experiment [1], in [2], in [3], in [4], in [5] and in experiment [6] was “inactive” each time. Moreover, the Potency entry in experiment [7], in [8], in experiment [15], in experiment [17] and in experiment [19] was “inactive” in each case. Besides, the Potency in experiment [18] was 0.572 µM (active); in experiment [13], 60.7 µM (active).
For the molecule `CCCC(CCC)(C(=O)OCC)C(=O)OCC`, the Potency result in experiment [1], in [2], in experiment [3], in [4], in experiment [5] and in [6] was “inactive” in each case. For the same molecule, the Potency entry in [7], in [8], in experiment [18], in [11], in experiment [12] and in experiment [13] was “inactive” each time. The Potency result in [14], in [15] and in experiment [19] was “inactive” in each case. Also, the figures for the Potency in experiment [9] and in experiment [10] were 3.26 µM (active) and 1.69 µM (active), respectively.
`O=c1[nH]sc2ccccc12`: the Potency in experiment [1] is 24.3 µM (active); in experiment [2], 12.2 µM (active). Also, the Potency result in experiment [3], in [4], in experiment [5], in experiment [20], in [8] and in experiment [12] was “inactive” each time. In addition, the Potency entry in experiment [16] and in experiment [19] was “inactive” throughout.
As for `O=c1[nH]c2ccc(S(=O)CCN3CCC(Cc4ccc(F)cc4)CC3)cc2o1` (centres undefined), the Potency result in experiment [1], in experiment [3], in experiment [4], in experiment [5], in [20] and in [7] was “inactive” throughout. Further, the Potency result in experiment [18], in experiment [9], in experiment [10] and in experiment [15] was “inactive” in each case. Also, the Potency in experiment [2] is 61.1 µM (active); in [11], 14.9 µM (active).
